SMILES strings stand for the structures. In all, about 160,000 compounds went through this assay and about 240 (0.15%) were called active. Cut-off read from the data, not from the text of the source: active = inhibition above about 40%; inactive = the rest. This excerpt belongs to a sample that is enriched for actives.

This note sets out measurements from PubChem BioAssay AID1259399 (Fisher Drug Discovery Resource Center, 2018).

Chain of Cyclic GMP-AMP synthase (Mus musculus) (Q8C6L5 whole entry, looked up): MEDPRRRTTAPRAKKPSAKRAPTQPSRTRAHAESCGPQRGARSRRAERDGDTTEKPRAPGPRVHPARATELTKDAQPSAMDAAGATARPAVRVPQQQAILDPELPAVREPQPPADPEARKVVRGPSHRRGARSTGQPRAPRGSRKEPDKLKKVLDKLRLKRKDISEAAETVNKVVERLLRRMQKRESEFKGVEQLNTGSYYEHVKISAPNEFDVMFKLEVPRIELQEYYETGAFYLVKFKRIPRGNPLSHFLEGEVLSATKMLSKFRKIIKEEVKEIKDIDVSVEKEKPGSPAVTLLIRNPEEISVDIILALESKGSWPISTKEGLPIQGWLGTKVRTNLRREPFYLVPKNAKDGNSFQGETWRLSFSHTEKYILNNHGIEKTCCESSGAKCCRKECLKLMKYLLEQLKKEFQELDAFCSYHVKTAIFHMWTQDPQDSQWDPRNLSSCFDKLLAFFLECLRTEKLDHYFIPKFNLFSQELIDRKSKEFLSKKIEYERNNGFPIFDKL

This experiment concerns the target Cyclic GMP-AMP synthase (Mus musculus) (UniProt Q8C6L5). As to the kind of experiment: inhibition of Mus musculus cGAS, primary biochemical chemiluminescence screen (AID 1259399).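 Note: 0% = negative control wells and 100% = reference inhibitor with no enzyme activity.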 The note with it: recombinant cGAS, Kinase-Glo ATP depletion luminescence; at 12.5 µM; stronger effect = higher value.
The inhibition is the change of the read-out against control, counted positive when it falls. As for `CCCCn1c(SCc2nnc(C)o2)nc2sc(C)c(C)c2c1=O`, the inhibition is -8.28% (inactive). Turning to `COc1cc(CN(C)C(=O)c2c(C)noc2-c2ccccc2Cl)cc(OC)c1OC`, the inhibition was 2.4% (inactive).

`Cc1ccccc1-n1cc(CN(C)C(=O)c2cn(Cc3cccc4ccccc34)nn2)cn1`: the inhibition was -7.32% (inactive).

With `Cc1csc2nc(CSc3ncn[nH]3)cc(=O)n12`, the inhibition is -4.64% (inactive). Then `O=C(c1ccccc1Br)N1CCc2nc(-c3ccccc3)nc(N3CCCCC3)c2C1`, with -6.08% (inactive).

For the compound `O=C(COc1ccc(Cl)cc1)NCC1CCN(c2nc(Cc3ccc(F)cc3)ns2)CC1`, the inhibition is -5.03% (inactive). The value for `CN(C)CCNc1cc(C(C)(C)C)nc2c(-c3ccc(Cl)cc3)cnn12` was -0.291% (inactive). Turning to `COc1cccc(C(CN2CCN(C(=O)c3oc4ccccc4c3C)CC2)OCc2cccc(Cl)c2)c1` (stereo not given), the inhibition was -3.76% (inactive).

Take `CCCc1nnc2sc(CCc3c(C)n[nH]c3C)nn12`: the inhibition was -9.34% (inactive).

For the compound `COc1ccc(CC(=O)NNC(=O)c2cccn(Cc3ccc(F)cc3)c2=O)cc1`, the inhibition was -6.25% (inactive). The value for `CC[N+](C)(CC)CCC[n+]1c(-c2ccccc2)c2cc(N)ccc2c2ccc(N)cc21` was 78.9% (active); that for `CC(C)CN(Cc1ccc(OS(=O)(=O)c2ccc(F)cc2)cc1)S(=O)(=O)c1ccc(Cl)cc1` was -3.83% (inactive); that for `c1ccc(Oc2cccc(-c3ccc4nnc(-c5ccc6nccnc6c5)n4c3)c2)cc1` was -8.11% (inactive). The value for `COCC(=O)Nc1cccc(-n2nc(OCCc3ccc(OC)cc3)nc2-c2ccc(C(F)(F)F)cc2)c1` was -3.56% (inactive); that for `COc1ccc2[nH]c3c(c2c1)CCN(C(=O)COCc1ccccc1)C3COCc1ccccc1` (stereo not given) was -10.3% (inactive). Take `COc1cccc(Cc2c(C)nc(C)nc2N2CCN(S(=O)(=O)c3ccc(NC(C)=O)cc3)CC2)c1`: the inhibition was -9.89% (inactive). Then `O=C(NC1CCN(c2ccccc2C(=O)NCc2ccc3c(c2)OCO3)CC1)c1ccccc1Cl`, with -4.1% (inactive). For the compound `CCc1nc2c(OCCOc3ccccc3)cccn2c1N(C)C(=O)c1ccccc1F`, the inhibition was -3.16% (inactive). The value for `CCOC(=O)C1=C(C)N=c2s/c(=C\c3ccc(Cl)c(Cl)c3)c(=O)n2C1c1cccs1` (stereo not given) was -4.71% (inactive); that for `CCn1c(=O)c(C(=O)NCC2CCCO2)nn(-c2ccccc2F)c1=O` (stereo not given) was -8.2% (inactive); that for `CCOC(=O)CN(C(=O)c1cc(C)oc1C)[C@H]1[C@H](OC)[C@@H]2O[C@H]1c1ccccc12` was -0.832% (inactive).

For `CC1CCCC(NC(=O)c2cc(S(=O)(=O)N3CCCC3)c[nH]2)C1C` (stereo not given), the inhibition was -4.23% (inactive). Turning to `COc1ccc(CCOc2nc(-c3ccc(OC)cc3)n(-c3ccc(NC(=O)Nc4ccccc4C)cc3)n2)cc1`, the inhibition was -6.37% (inactive). In the case of `Fc1ccc(CN2CCCn3cccc3C2c2ccoc2)cc1Cl` (stereo not given), the inhibition is 0.16% (inactive). `CCc1nc2ccc(C(=O)N(C)Cc3ccccc3)cn2c1N(C)C(=O)c1cccc(OC)c1`: the inhibition is -0.76% (inactive). The value for `CCOCCCn1c(SCc2cc(F)ccc2C)nc2cc(S(=O)(=O)N3CCCC(C)C3)ccc21` (stereo not given) was -6.92% (inactive). Consider `COc1cc(C=C2N=C(C(C)(C)C)OC2=O)ccc1OC(F)F`, for which the inhibition was 1.97% (inactive).

Turning to `COc1ccccc1C(=O)N1CCN(c2ccc(F)cc2)C(=O)C1C` (stereo not given), the inhibition is -4.08% (inactive). In the case of `CCc1nc2c(OCCOc3ccc(F)cc3)cccn2c1N(C)C(=O)c1ccncc1`, the inhibition is -2.55% (inactive). For the compound `Cc1cnc(C(=O)N2CC(c3ccncc3)C2)cn1`, the inhibition was -13.8% (inactive).

For `O=C1c2ccccc2C(=O)c2cc(Sc3ccccc3)ccc21`, the inhibition is -6.93% (inactive). Then `CC(C)N(CC(=O)N(Cc1ccc(F)cc1)Cc1ccco1)C(=O)c1ccc(-c2ccccc2)cc1`, with -5.81% (inactive); and `Cc1ccc(S(=O)(=O)N(Cc2ccco2)Cc2nccn2Cc2ccc(C(F)(F)F)cc2)cc1`, with -8.05% (inactive); and `c1cc(C2CCN(C3CCC4(CCNCC4)CC3)CC2)ccn1`, with -9.51% (inactive).

Take `O=C(N1CC[C@@H](O)C1)C1(c2cccc(Br)c2)CC1`: the inhibition is -0.654% (inactive). The value for `Cc1nc(SCC(=O)c2ccc(Cl)cc2)c(C#N)c(C)c1C` was -5.06% (inactive); that for `O=C(Cc1ccc2c(c1)CCC2)Nc1nn2cnnc2s1` was -17.7% (inactive). Then `O=C(NNc1nc2c(Cl)cccc2s1)c1cc(=O)c2ccccc2o1`, with 4.02% (inactive).

As to `COCCCn1c(CN2CCCC(C(=O)c3ccccc3)C2)cnc1S(C)(=O)=O` (stereo not given), the inhibition was -11% (inactive). Consider `CCN1C(=O)N(C2Cc3ccccc3C2)C(=O)C12CCN(Cc1cccc3ncccc13)CC2`, for which the inhibition is -16.7% (inactive). Then `COC[C@H](C)NC(=O)Cc1sc(C)nc1C`, with -2.6% (inactive); and `OC(COCc1ccccc1)CN(Cc1ccc(F)cc1)CC1CC(c2ccc3c(c2)OCO3)=NO1` (stereo not given), with -4.2% (inactive). With `O=C1OC(C[N+](=O)[O-])C(Cl)=C1Oc1ccccc1` (stereo not given), the inhibition is 22.9% (inactive). Then `COc1cc2c(cc1OC)C(CNC(=O)NC(C)(C)C)N(Cc1ccc(F)cc1)CC2` (stereo not given), with -7.88% (inactive); and `CCOC(=O)c1cc(-c2ccc(N3CCN(C(=O)COCc4ccccc4)CC3)cc2)n(-c2ccccc2Cl)n1`, with -7.07% (inactive); and `CCOc1ccc(C2c3[nH]c4ccccc4c3CCN2C(=O)CSC)cc1` (stereo not given), with -3.44% (inactive). With `O=C(Nc1ccc2c(c1)OCO2)c1cc2nc(-c3ccc(F)cc3)cc(C(F)(F)F)n2n1`, the inhibition was -6.41% (inactive).

`Brc1ccc(N=c2oc3ccccc3cc2-c2nc3ccccc3[nH]2)cc1`: the inhibition was -0.816% (inactive). The value for `N#CC1C(=N)Oc2c(c(=O)oc3ccccc23)C12C(=O)Nc1ccc(Br)cc12` (stereo not given) was -4.42% (inactive); that for `CC(C)(C)c1ccc(C2SCC(=O)N2CCC(=O)O)cc1` (stereo not given) was -3.76% (inactive); that for `Cc1cc(=O)[nH]c(SCc2cc(-c3ccco3)on2)c1C#N` was 9.2% (inactive). As for `O=C(O)CN1C(=O)/C(=C\c2cccc(Cl)c2Cl)SC1=S`, the inhibition was 6.94% (inactive). For the compound `Cc1ccc2nc(-c3ccc([N+](=O)[O-])cc3)nc(-c3ccccc3)c2c1`, the inhibition is -7.39% (inactive). As for `N#Cc1ccc(-c2csc(NC(=O)c3cc([N+](=O)[O-])ccc3Cl)n2)cc1`, the inhibition is -5.77% (inactive). The value for `COc1ccc(-c2cc(NC(=O)c3cc(F)cc(C(F)(F)F)c3)n(-c3ccc(C)cc3)n2)cc1` was -4.28% (inactive); that for `COc1ncccc1-c1cc2c(cn1)nc(NCc1cccc(C)c1)n2C` was -6.3% (inactive). As to `COc1ccccc1NC(=O)c1ccc(-n2nc(-c3ccc(Cl)cc3)cc2N)cc1`, the inhibition is -3.87% (inactive). The value for `Cc1ccc(-c2nc3cc(C)ccn3c2NC(=O)CC(C)C)cc1` was -7.17% (inactive); that for `COc1ccc(C(C)=O)cc1COc1ccc(C#N)cc1` was -12.7% (inactive); that for `Cc1ccccc1N1CCn2c1nc1c2c(=O)n(CCN2CCOCC2)c(=O)n1C` was -8.88% (inactive). Take `CC1C(=O)N(c2ccc3c(c2)OCO3)CCN1C(=O)c1ccccc1Cl` (stereo not given): the inhibition was 0.748% (inactive). Take `O=C1c2ccccc2C(=O)N1CN(C(=O)C(F)(F)F)c1ccc(I)cc1`: the inhibition is -2.77% (inactive). With `COc1ccc(C(=O)N(Cc2ccc(F)cc2)Cc2cc(NC(=O)c3ccco3)ccc2N(C)C)cc1`, the inhibition is -0.342% (inactive). Then `Cc1nc2n(n1)C(=O)C(C(c1cccs1)N1CCN(CCO)CC1)S2` (stereo not given), with -7.74% (inactive); and `CSc1cccc(NC(=O)NCCNc2cc(-n3ccnc3C)nc(C)n2)c1`, with -12.2% (inactive); and `COc1cccc(CNC(=O)Cn2c3ccc(F)cc3c3ncn(Cc4ccccc4)c(=O)c32)c1`, with -6.62% (inactive). Consider `CCCOc1nn(CCC)cc1C(=O)Nc1nccs1`, for which the inhibition was -6.36% (inactive).

For `NCCOCc1ccc(-c2ccc(F)c(CO)c2)cc1`, the inhibition was -21.2% (inactive).

With `COc1ccc(-n2ccnc(SCc3ccc(C)cc3)c2=O)cc1Cl`, the inhibition is -6.1% (inactive).

For `Cc1ccc(N(CCCCN2C(=O)c3ccccc3C2=O)C(=O)/C=C/c2ccccc2Cl)cc1`, the inhibition is -4.6% (inactive).

Regarding `COCCN(CCOC)Cc1cc(=O)oc2cc(-c3ccccc3)c(O)cc12`, the inhibition is 2.45% (inactive).

Consider `COc1ccc(C23CC4CC(CC(C(=O)NC5CC5)(C4)C2)C3)cc1`, for which the inhibition is -7.85% (inactive). Take `O=C1NC2(CCN(C(=O)COc3ccccc3)CC2)Nc2ccc(Cl)c(Cl)c21`: the inhibition is -6.89% (inactive). The value for `CCn1c(=NC(=O)Cc2ccc(C)c(C)c2)sc2cc3c(cc21)OCCO3` was -9.59% (inactive). Then `C=CCN(C(=O)CCl)c1nc(-c2ccc(Cl)c(Cl)c2)cs1`, with 72.2% (active). The value for `Cn1c(=O)[nH]c(=O)c2c1nc(N1CCN(Cc3ccccc3F)CC1)n2Cc1ccccc1` was -1.19% (inactive). Consider `CC(C)Nc1cc(N2CC(c3ccccn3)C2)ncn1`, for which the inhibition is -15.6% (inactive).

For `CCOc1c(Br)cc(Br)cc1CNCC(=O)N1CCCC1`, the inhibition is -7% (inactive). The value for `COc1ccc(C)cc1S(=O)(=O)Nc1ccccc1C(=O)NCc1cccc(Cl)c1` was -4.63% (inactive). Then `CC(C)(C)c1cc2nc(C(=O)NCCc3ccccn3)cc(-c3ccccc3F)n2n1`, with -5% (inactive); and `CC(C)OCCNC(=O)c1ccc(-c2cc(-c3ccccc3)n[nH]2)cc1`, with -2.09% (inactive); and `O=C(c1ccccc1)N1CCN2C[C@@H](c3ccccc3)[C@H](CO)[C@H]2C1`, with -4.18% (inactive).

Take `O=C(Nc1cccc(-c2cccc(-c3ccc(F)cc3)n2)c1)c1c(F)c(F)c(F)c(F)c1F`: the inhibition was -6.45% (inactive). Then `Cc1c[nH]c(=O)n1-c1ccc(C(=O)Nc2cc(Cl)c(N)c(Cl)c2)cc1`, with -14.6% (inactive); and `CC(C)N(C(=O)CN1CCN(C(=O)c2cn(C)cc3c(=O)n(-c4ccccc4)nc2-3)CC1)C(C)C`, with -8.86% (inactive).
